In all, about 200,000 compounds went through this assay and about 18,000 (9%) were called active. The entries come from a sample that favours actives as a whole. A number with no mark means an inactive call. No stated cut-off is given here; in the data, active means inhibition above about 50%; inactive means the rest.
experiment: Leishmania major promastigote growth inhibition, primary screen (AID 1063); settings: Leishmania major promastigotes, resazurin fluorescence viability; at 10 µM; stronger effect = higher value;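 further: promastigotes grown with compound for 44 hours at 28 °C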

Structure (SMILES)	inhibition
CC(C)CCNC(=O)c1cccnc1Sc1ccccc1	32.8%
C/C(Cn1nnc2ccccc21)=N\OC(=O)c1cc(F)c(F)cc1Cl	2.7%
O=C(c1ccccc1-c1ccccc1)N1CCOCC1	1.25%
Cc1noc(C)c1S(=O)(=O)N(CC(=O)NCc1ccc(Cl)cc1)c1ccc2c(c1)OCO2	-4.31%
O=C(O)CCN(Cc1ccccc1)S(=O)(=O)c1c(Cl)cccc1Cl	-2.19%
CC/C(O)=C1\C(=O)CC(C)(C)CC1=NCCc1nc2ccccc2[nH]1	2.52%
CC(C)Oc1ccc(Cc2n[nH]c(=S)n2Cc2ccccc2)cc1Cl	4.91%
CC(=O)c1cccc(NC(=O)Nc2ccc(C)cc2)c1	-3.66%
CCn1ccnc1CN(C)Cc1nc(-c2ccc3c(c2)OCO3)no1	1.95%
CN1CCN(Cc2c(O)ccc3c2oc(=O)c2ccccc23)CC1	3.53%
COc1cc(SC#N)ccc1N=Cc1c(C)[nH]n(-c2ccc(C)cc2)c1=O	100% (active)
CC(C)(C)C1CCC(C(=O)Nc2cccnc2)CC1 (stereo not given)	-5.65%
CC(=O)C1C(c2ccc(Cl)cc2)NC(=O)NC1(O)C(F)(F)F (stereo not given)	-4.84%
O=c1cc(CO)oc(C(Nc2cccc(C(F)(F)F)c2)c2ccccn2)c1O (stereo not given)	2.74%
CCOC(=O)C(CC)/C(C)=N\NC(=O)c1cccc(C)c1 (stereo not given)	-5.28%
CC(=O)OC(COc1ccc(F)cc1)Cn1cnc2ccccc21 (stereo not given)	-0.28%
CC(=O)N1CCN(S(=O)(=O)c2c(F)cc(F)c(Cl)c2F)CC1	0.83%
O=C(NNS(=O)(=O)c1ccc(F)cc1)c1cnccn1	-7.62%
CCN(CC)c1ccc(/C=N/Nc2nc(C)cc(=O)[nH]2)cc1	-1.36%
O=C1CS(=O)CN1c1ccc(Oc2ccccc2)cc1 (stereo not given)	-2.75%
COc1ccc(C(=O)NC(=S)Nc2ccc(N3CCCC3)cc2)cc1OC	26.5%
COc1ccc(N(Cc2cc3cc(OC)ccc3[nH]c2=O)S(C)(=O)=O)cc1	2.96%
CCc1ccc(-c2nn(-c3ccccc3)cc2CSC(=N)N)cc1	100% (active)
O=C(NCc1cccnc1)c1cn(-c2ccccc2)nc1-c1cccs1	1.01%

Structure (SMILES)	inhibition
COc1ccc(C(=O)NNc2cc(C)nc(NNC(=O)c3ccc(OC)cc3)n2)cc1	-8.08%
CCOc1ccc(S(=O)(=O)Nc2nccs2)cc1	-5.45%
O=[N+]([O-])c1ccccc1/C=N/n1c(COc2ccccc2)n[nH]c1=S	-4.75%
O=C(Cc1ccccc1)NCc1ccc(F)cc1	-4.83%
Cc1ccc(/C=N/NC(=O)Cn2ccc(C(F)(F)F)n2)o1	-8.92%
CCCCc1ccc(NC(=S)NCCCN2CCOCC2)cc1	32.5%
COc1cccc(OC)c1C(=O)NC(=S)Nc1ccc(N2CCOCC2)c(Cl)c1	21.4%
O=C(Cc1ccccc1Cl)N1CCN(c2ccccn2)CC1	-2.27%
O=C(C1CCN(C2CCN(Cc3cccc4c3OCO4)CC2)CC1)N1CCOCC1	76.2% (active)
Cc1nn(-c2ccccc2)c(-n2cccc2)c1C(=O)O	-0.36%
COc1ccc(O[C@H]2C=C[C@@H](c3ccccc3)O[C@@H]2CO/N=C/C[C@@H]2C=C[C@H](OC(C)=O)[C@@H](COC(C)=O)O2)cc1	5.12%
CCCNC(=O)c1c(Cl)cnn1-c1ccc(C)cc1	6.12%
NS(=O)(=O)c1ccc(NC(=S)NC(=O)c2cccc(Br)c2)cc1	1.9%
Cc1nc2ccccc2c2oc(C(=O)NCC3CCCO3)cc12 (stereo not given)	11.4%
COc1cc(/C=N\NC(=O)CNC(=O)c2cccc([N+](=O)[O-])c2)ccc1O	8.51%
CCOc1cc(NC(=O)CCl)c(OCC)cc1NC(C)=O	5.77%
O=C(CCC1CCCN(C(=O)Cc2ccc(F)cc2)C1)N1CCN(c2ccccn2)CC1 (stereo not given)	0.87%
O=C(/C=C\NCC(=O)c1ccccc1)c1ccccc1	2.41%
COc1cc2nc(CN(C)Cc3ccc(F)cc3)[nH]c(=O)c2cc1OC	9.19%
CC(NC(=O)COC(=O)c1ccc2c(c1)OCO2)c1ccccc1 (stereo not given)	-3.45%
CC(=O)c1cccc(-n2nnnc2SCC(=O)NNC(=O)C2CCCCC2)c1	-7.09%
COc1cc2c(cc1OC)CN(C(=O)c1ccc(S(=O)(=O)N3CCCCCC3)cc1)CC2	24.6%
COc1ccc2[nH]c(C)c(CCN(Cc3cccs3)C(=S)Nc3ccccc3OC)c2c1	66.1% (active)
COC(=O)C1C(=O)NCC1c1ccc(C)cc1 (stereo not given)	6.72%

Structure (SMILES)	inhibition
CCOC(=O)C1=C(CC)Nc2ccccc2N=C1NC(=O)c1cccc(S(=O)(=O)N2CCCC2)c1	72% (active)
Cn1nnnc1SCC(=O)Nc1nc2ccccc2s1	-3.39%
N#Cc1cccc(Nc2c3c(nc4ccccc24)CCCC3)c1	86.9% (active)
Cc1ccc(CCCOC(=O)C[N+]2(C)CCCCC2)cc1	-3.49%
CCc1nnc(NC(=O)C2CC(=O)N(c3ccc4c(c3)OCCO4)C2)s1 (stereo not given)	-9.31%
Cc1ccc(-n2c(O)c(C=Nc3ccc(S(=O)(=O)Nc4ncccn4)cc3)c3ccccc3c2=O)cc1C	-5.1%
COC(=O)c1ccccc1NS(=O)(=O)c1ccc2[nH]c(=O)[nH]c2c1	86.2% (active)
OCCN(Cc1ccccc1)Cc1ccc(Cl)cc1	78.8% (active)
CCOc1ccc(C(=O)Nc2cccc(-c3ccc4nncn4n3)c2)cc1	-2.57%
O=C(/C=C/c1ccc(Cl)cc1Cl)c1cccnc1	100% (active)
O=C(CN1C(=O)C2C3C=CC(C3)C2C1=O)Nc1nc(-c2ccccn2)cs1 (stereo not given)	97.2% (active)
CC(Sc1nnnn1C)C(=O)NC(=O)NC1CCCCC1 (stereo not given)	-2.91%
Cc1[nH]c2ccccc2c1C(=O)COC(=O)C(C)C	-4.11%
O=C(O)/C=C/c1cn(Cc2ccccc2)nc1-c1cccs1	-1.31%
COc1ccc(CCN2C(=O)c3[nH]nc(-c4ccccc4O)c3C2c2ccc(C)cc2)cc1OC (stereo not given)	75% (active)
CC(=O)N1CCCc2cc(S(=O)(=O)CCC(=O)N3CCN(c4ccccc4)CC3)ccc21	-3.41%
Cc1c(Cl)cccc1NC(=O)CSc1ccc(-c2cccnc2)nn1	10.9%
C(=N/Nc1cc(N2CCOCC2)nc(N2CCOCC2)n1)/c1ccccc1	-1.17%
CCOC(=O)CSc1nnc(NC(=O)c2cccc(S(=O)(=O)N3CCCC3)c2)s1	-6.49%
Cn1c(=O)[nH]c(=O)c2c1nc(N(CCO)Cc1ccccc1)n2Cc1ccccc1Cl	23.7%
Fc1ccc2[nH]c3c(N4CCN(Cc5ccc6c(c5)OCO6)CC4)ncnc3c2c1	77.8% (active)
CC1=CC2=NC(=O)CC(C)(C(=O)N(CC(=O)NC(C)(C)C)Cc3ccccc3)N2C=C1 (stereo not given)	-6.31%
CN1CCNC(=O)C1CC(=O)N1CC=C(c2ccc(F)cc2)CC1 (stereo not given)	-0.97%
Cn1c(-c2sccc2OCc2cccc(C(F)(F)F)c2)n[nH]c1=S	14.1%

Structure (SMILES)	inhibition
CCN(CC)CCCNC(=O)Cn1cnc2sc(C)c(S(=O)(=O)N3CCN(c4ncccn4)CC3)c2c1=O	1.29%
O=C(NCCCN1CCOCC1)c1cnn2c(-c3ccccc3)cc(-c3ccccc3)nc12	19%
COc1ccc(Nc2ncc(F)c(N3CCOCC3)n2)cc1	19.7%
Cc1ccc(C(=O)Cn2cccn2)cc1	-1.93%
Cc1cc(C)n(-c2nc(C(F)(F)F)nc3ccccc23)n1	24.4%
CCOc1ccccc1Oc1cn[nH]c1-c1ccc(OC)cc1O	50.6% (active)
CN(Cc1ccccc1)Cc1ccccc1F	-3.21%
CN(C)c1ccc(C=NCCc2ccc(S(N)(=O)=O)cc2)cc1	3.91%
COc1ccc(CN(C)Cc2nc3cc(OC)c(OC)cc3c(=O)[nH]2)c(OC)c1	1.39%
COc1cc(/C=C/C(=O)O)cc(S(=O)(=O)Nc2ccccc2SC)c1OC	46.9%
CCC(C)NC(=O)/C=C/c1ccc(S(=O)(=O)NCc2ccco2)cc1 (stereo not given)	9.36%
C(=N\N1CCN(c2ccccn2)CC1)/C1=C(N2CCOCC2)C(=C/c2ccccc2)/CC1	15.2%
Nc1ncnc(Nc2cccc(Cl)c2Cl)n1	-0.16%
Cc1nnc(SCC(=O)N2c3ccccc3C(C)(c3ccc(Cl)cc3)CC2(C)C)s1 (stereo not given)	56.6% (active)
COc1ccc(NC(=O)c2ccccc2[N+](=O)[O-])cc1OC	59.4% (active)
c1ccc(-c2cc3c(NCC4COc5ccccc5O4)ncnc3s2)cc1 (stereo not given)	98.8% (active)
CCCOCC(O)CC(CC)C(=O)NNC(=S)Nc1ccccc1 (stereo not given)	-2.02%
O=C(NNS(=O)(=O)c1ccc(Cl)cc1)C1CCN(Cc2ccccc2)CC1	95.9% (active)
O=C(COc1ccccc1)Nc1ccc(N2CCN(C(=O)c3cccs3)CC2)cc1	-3.12%
COC(=O)c1cc(Cl)c(NC(=O)c2ccco2)cc1OC	8.8%
O=C(NC(Cc1c[nH]c2ccccc12)C(=O)N/N=C/c1ccc(Br)cc1)c1cccs1 (stereo not given)	65.6% (active)
COc1ccc(C2=NO[C@@H]3C(=O)N(Cc4ccccc4)C(=O)[C@H]23)cc1OC	-2.75%
CCN1CCN(c2ccc(NC(=O)c3cnccn3)cc2)CC1	-5.28%
